Compound activity deposited in PubChem BioAssay by The Scripps Research Institute Molecular Screening Center.
CHO-K1 Ca antag = counter-screen for M1 antagonists: effect in parental CHO-K1 cells | ATP-induced calcium, Fluo-8 fluorescence | inhibition, % at 3 µM | 0.6% of 360,000 active | AID 602250;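 active = inhibition above a per-plate cutoff, the plate's mean sample inhibition plus 3 SD, cut at about 24% in these data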;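 note: 0% = DMSO plus EC80 ATP and 100% = DMSO alone without ATP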
M1 PAM parental = counter-screen for M1 PAMs: effect in parental CHO-K1 cells. ATP EC20, Fluo-8 calcium fluorescence; 0% at ATP EC20, 100% at ATP max. activation, % at 3 µM. 0.02% of 360,000 active. AID 602247;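 active = activation above the run cutoff, the mean activation of all test compounds plus 3 SD, cut at about 40% in these data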;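 note: peak over basal fluorescence ratio in a 140 s read after ATP addition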
M1 PAM = positive allosteric modulators of human M1 muscarinic receptor | P11229 | CHO-K1 hM1, Fluo-8 calcium fluorescence, ACh EC20; 0% = ACh EC20, 100% = maximal ACh | 0.088% of 360,000 active | activation, % at 3 µM; in the data active = activation above about 19%, passing the limit was not always enough
Target sequence (P11229 whole entry, looked up): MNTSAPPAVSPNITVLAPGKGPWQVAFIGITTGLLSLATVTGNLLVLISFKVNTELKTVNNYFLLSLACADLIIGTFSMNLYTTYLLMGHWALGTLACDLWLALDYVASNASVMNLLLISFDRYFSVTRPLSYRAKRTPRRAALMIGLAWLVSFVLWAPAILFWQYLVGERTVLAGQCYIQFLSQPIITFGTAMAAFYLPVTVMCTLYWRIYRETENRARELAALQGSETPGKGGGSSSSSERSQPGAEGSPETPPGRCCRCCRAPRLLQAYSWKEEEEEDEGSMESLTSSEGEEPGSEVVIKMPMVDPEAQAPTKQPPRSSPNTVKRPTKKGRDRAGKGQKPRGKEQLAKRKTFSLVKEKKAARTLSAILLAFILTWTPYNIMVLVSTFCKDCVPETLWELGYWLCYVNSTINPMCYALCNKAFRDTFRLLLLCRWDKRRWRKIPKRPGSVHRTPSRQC
CHO-K1 Ca ag = nonselective activator or artifact in parental CHO-K1 cells | activation, % at 3 µM | 0.48% of 360,000 active | Fluo-8 calcium fluorescence; scaled to maximal ATP response, vehicle zero; in the data active = activation above about 15%;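 note: untransfected CHO-K1 host cells lacking M1 receptor as counterscreen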
M1 antag = antagonists of human M1 muscarinic receptor | P11229 | CHO-K1 hM1, Fluo-8 calcium fluorescence, ACh EC80 antagonist | inhibition, % at 3 µM | 1.3% of 360,000 active;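 active = percent inhibition above its own plate's cutoff, namely the mean of that plate's compound wells plus 3 SD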;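 note: peak over basal fluorescence ratio during 140 s after agonist addition; 0% = ACh EC80 plus DMSO and 100% = DMSO alone without agonist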
CHRM1 agonist = agonists of human M1 muscarinic receptor. P11229. CHO-K1 hM1, Fluo-8 calcium fluorescence, agonist mode; 0% DMSO, 100% acetylcholine EC100. activation, % at 3 µM. 0.33% of 360,000 active. AID 588814;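 active = activation above the run's mean compound activation plus 3 SD, cut at about 16% in these data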;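 note: peak over basal fluorescence ratio within a 140 s kinetic read after compound addition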
Numbers without * were called inactive; . = no result shown. Most compounds without a hit are left out; they make up all but 2.4% or so of the library.

SMILES	CHO-K1 Ca antag	M1 PAM parental	M1 PAM	CHO-K1 Ca ag	M1 antag	CHRM1 agonist
CCOC(=O)C1(CCc2ccccc2)CCN(Cc2ccc(C(=O)OC)cc2)CC1	-8	-10	-4	0	-2	-4
NS(=O)(=O)c1ccc(CNC(=O)Cc2ccsc2)cc1	-2	15	6	0	-9	-1
CCNC(=O)NC1c2ccccc2CSc2ccccc21 (stereo not given)	-7	12	-1	0	16	-7
COc1ccc(N(C(=O)CNC(=O)c2cccs2)C(C(=O)NC2CCCC2)c2cccnc2)cc1 (stereo not given)	21	-10	-10	3	17	-3
COC(=O)c1c(Sc2ccccc2)c2ccccc2n1C	-18	6	-8	0	-1	35*
COc1ccc(C(=O)COC(=O)Cn2cnc3ccccc3c2=O)c(OC)c1	-4	16	4	1	-7	-2
COc1cccc(NC(=O)C(c2ccccc2)N2CCN(CC(=O)N3CCOCC3)CC2)c1 (stereo not given)	-13	20	7	0	-3	-1
O=C(Nc1ncnc2c1C(c1ccccc1)c1c(ccc3ccccc13)O2)c1ccccc1 (stereo not given)	-13	18	1	1	5	-4
COc1ccc(S(=O)(=O)NCCc2ccccc2)cc1	-1	0	-9	0	29*	0
CCN(CC)CCOC(c1ccccc1)c1ccc(C)cc1 (stereo not given)	1	19	-26	1	96*	-7
O=C(NCCN1CCN(c2cccc(Cl)c2)CC1)Nc1ccccc1	-14	7	-7	8	7	-3
CC(=O)c1ccc(Nc2nc(-c3ccccc3)nc3ccccc23)cc1	-5	-1	5	1	-9	-3
Cc1onc(-c2c(Cl)cccc2Cl)c1C(=O)N1CCc2ccccc2C1	-10	20	-23	0	41*	-6
OC(C#CCN1CCCC1)(c1ccccc1)c1ccccc1	2	-9	-25	0	100*	-7
N#CC1=C(N)NC(SCc2ccc(Br)cc2)=C(C#N)C12CCCCC2	24*	5	-4	8	13	0
OCCNc1nc(NCCC2=CCCCC2)nc(N2CCOCC2)n1	24*	15	6	1	2	2
O=C(NCCN1CCNC1=O)c1ccc2sc([C@@H]3O[C@H](CO)[C@H](O)[C@H](O)[C@H]3O)nc2c1	-6	10	0	0	-9	-2
CCCOc1ccc(OCCN2CCCC(C)C2)cc1 (stereo not given)	-13	23	-23	1	28*	-7
O=C(Nc1ccc(S(=O)(=O)Nc2ncccn2)cc1)c1ccco1	-9	16	7	1	0	-4
O=C(NCC1CCCO1)c1cccs1 (stereo not given)	-1	-2	19*	0	-19	-3
C[C@@]12C(=O)N(CCc3c[nH]c4ccccc34)CC(=O)N1[C@H]1c3ccccc3OC[C@@H]1[C@@H]2c1ccccc1	-2	-5	5	0	-11	-2
CC(C)Oc1ccc(C(=O)Nc2ccc(N3CCCC3)cc2)cc1	12	-6	-13	-1	29*	-9
Cc1ccc(-c2cccc(CN3CCN(C4CCN(C(C)C)CC4)C(CCO)C3)c2)o1 (stereo not given)	6	-9	-11	0	31*	-4
Oc1c(Br)cc(Br)cc1CNn1cnnc1	3	6	4	-1	-12	-2
O=C(NCC1CCCO1)Nc1cc(Cl)cc(Cl)c1 (stereo not given)	25*	-7	6	1	6	1
SMILES	CHO-K1 Ca antag	M1 PAM parental	M1 PAM	CHO-K1 Ca ag	M1 antag	CHRM1 agonist
O=C(N=C1SC2CS(=O)(=O)CC2N1c1ccccc1)C1CCCCC1 (stereo not given)	-13	12	12	1	-13	-2
CCS(=O)(=O)c1ccc2oc(SCC(=O)Nc3ccc(OC)cc3OC)nc2c1	-19	27	7	1	-4	-3
CCC(=O)Nc1ccc(C(=O)NCc2ccccn2)cc1	5	1	0	0	5	-3
COc1ccc(/C=C/C(=O)NC(=S)NNC(=O)c2cccs2)cc1	-8	9	-10	5	9	21*
Cc1cccc(Nc2nc3c(c(=O)n(C)c(=O)n3C)n2CC(O)CO)c1 (stereo not given)	25*	-7	-6	0	9	0
CCOC(=O)N1CCC(N2CCN(CCC(C)C)C(CCO)C2)CC1 (stereo not given)	-1	22	-21	1	41*	-9
COc1ccc(C(CNC(=O)c2oc3ccc(OC)cc3c2C)N2CCCC2)cc1 (stereo not given)	30*	-30	-11	0	14	-6
COc1cc(N=c2c([N+](=O)[O-])nn(-c3ccc4c(c3)OCCO4)n2O)cc(OC)c1	-10	13	2	2	-5	-4
O=C(CSc1c2c(nc3ccc(Cl)cc13)CCCC2)NCCCN1CCOCC1	15	-14	-26	0	98*	-9
CCOc1ccc(-n2nnc3c(=O)n(CC(=O)N4CCCc5ccccc54)cnc32)cc1	4	13	-32	-1	74*	-10
COC(=O)c1ccc(C(=O)N2CCCC(C)(C(=O)NS(=O)(=O)C3CC3)C2)cc1 (stereo not given)	-2	8	15	0	-19	-3
CCOC(=O)c1ccc(N2CCN(c3ccc(F)cc3)CC2)c(NC(=O)Nc2cccc(OC)c2)c1	-12	26	-15	1	34*	-5
O=C(CCNS(=O)(=O)c1ccc(Br)cc1)NC1CCC(O)CC1 (stereo not given)	10	2	12	-1	-7	-2
Cc1ccccc1NC(=O)Cn1nc(-c2ccccc2)nc1-c1ccccc1	24*	-7	10	0	-3	1
O=C(Nc1ccccc1)c1cc(C2CCCN(C(=O)CCc3ccccc3)C2)on1 (stereo not given)	-6	12	0	2	-12	-4
CCC(C(=O)c1ccc2ncccc2c1)c1ccccc1 (stereo not given)	-2	14	-27	4	35*	-10
CCc1ccc(/C=N/NC(=O)c2nnn(-c3nonc3N)c2C(C)C)cc1	2	6	24	6	-2	33*
CCCOc1ccc(Cn2cnc3ccccc32)cc1	25*	4	0	3	1	-3
CCCC1(C(=O)OC)NC(c2ccc(OC)c(OC)c2)C2C(=O)N(c3ccc4c(c3)OCO4)C(=O)C21 (stereo not given)	15	-6	3	0	2	1
COc1ccccc1-c1noc2c1C(=O)N(Cc1cn(C3CCCC3)nn1)CC2	-28	9	.	0	.	.
COc1ccc(Br)cc1CN(C)C(=O)CNC(=O)c1ccc2ccccc2c1	-11	-3	-16	3	29*	-4
Cc1ccc(S(=O)(=O)N2CCOCC2)cc1C(=O)N1CCN(c2ncccn2)CC1	6	9	14	1	-2	8
